We go through 40 molecules from PubChem BioAssay (NCATS).

The structures appear in SMILES notation. Values without a mark were called inactive. Calls follow the shape of the dose curve; as a rule, active = well fitted curve in the direction sought with a large enough effect; inconclusive = small, poorly fitted or top-dose-only effect, or another doubt; inactive = no such curve, though single readings can be large or run the other way.

This assay in a line: Cellular Toxicity (caspase-3) BJ (AID 658). Particulars: BJ fibroblasts, luminescence, normalized: DMSO 0%, staurosporine 100%; series mostly up to 91.7 µM; caspase-3 activation: at the top concentration. An excerpt: NIH Chemical Genomics Center [NCGC]
NIH Molecular Libraries Screening Centers Network [MLSCN]
National Institutes of Environmental Health Sciences [NIEHS]
National Toxicology Program [NTP]
We have developed a 1536-well cell-based assay for quantitative high throughput screening (qHTS) against a number of cell lines to determine in vitro caspase 3/7 activity of small molecules. This particular assay uses BJ cell line which is derived from normal human foreskin fibroblast.
NCGC Assay Protocol Summary:
The Caspase-Glo 3/7 assay (Promega) is a homogeneous method to measure caspase-3 and caspase-7 activities in cultured cells. The quantitation of caspase 3/7 activity is based on the cleavage of a peptide-aminoluciferin substrate. After caspase cleaves the substrate the free aminoluciferin is liberated and serves as the substrate of luciferase, which generates the light. The luminescent signal is proportional to amount of caspase 3/7 activity present.
Using the Caspase-Glo 3/7 assay, the amount of caspase 3/7 activity was measured in the BJ cell line with complete culture medium following compound treatment for 16 hours. The assay was performed in opaque white 1536-well plates. In the screen, staurosporine and tamoxifen were used as positive controls. Library compounds were measured for their ability to cause the activation of caspase 3/7 in the cell line, as reflected by an increase in luminescence signal, in a concentration-dependent manner. Data were normalized to the controls for basal activity (DMSO only) and 100% stimulation (10 uM staurosporine). AC50 values were determined from concentration-response data modeled with the standard Hill equation.
qHTS protocol for caspase 3/7 assay in the BJ cells
[Step] [Parameter] [Value] [Description]
1. Reagent; 5 uL; 1000 the BJ cells/well
2. Time; 5 hr; 37 °C incubation
4. Controls; 23 nL; Tamoxifen 0.23 uM to 100 uM & staurosporine 1.4 pM to 100 uM
5. Time; 16 hr; 37 °C incubation
6. Reagent; 5 uL; Caspase-Glo 3/7 reagent
7. Time; 1 hr; Room Temperature
8. Detection; Luminescence; Viewlux plate reader
Keywords: caspase 3/7, apoptosis, the BJ cell line, luminescence, NTPHTS, NTPHTS_NCGC, NIEHS, EPA, DSSTox, MLSMR, MLSCN, NIH Roadmap, qHTS, NCGC
For the molecule `O=c1[nH][nH]c(=O)c2cc([N+](=O)[O-])ccc12`, the “caspase-3 activation” value is 1.61%.

With `CCCOCC(C)OCC(C)O` (stereo not given), the “caspase-3 activation” value was 0.305%.

`CCCCCCCCCCCCOCC1CO1` (stereo not given): the “caspase-3 activation” value was 1.79%.

Turning to `CCCCC(CC)CNCC(CC)CCCC` (stereo not given), the “caspase-3 activation” value was 1.21%.

Turning to `C1COC1`, the “caspase-3 activation” value was 0.48%.

Take `O=C(O)c1c(Cl)cccc1Cl`: the “caspase-3 activation” value is 0.492%.

Turning to `ClCCl`, the “caspase-3 activation” value was -0.453%.

For `CCN(C(=O)N(CC)c1ccccc1)c1ccccc1`, the “caspase-3 activation” value was 0.555%.

As to `CC(C)=CCC/C(C)=C/C=O`, the “caspase-3 activation” value was -3.97%.

Turning to `ClC/C=C/CCl`, the “caspase-3 activation” value is 0.0534%.

Take `CC/C=C1/OC(=O)c2ccccc21`: the “caspase-3 activation” value was 0.389%.

In the case of `COC(=O)CS`, the “caspase-3 activation” value was -0.302%.

For `CC(C)=C1CCC(C)CC1=O` (stereo not given), the “caspase-3 activation” value was -1.35%.

For the molecule `O=[N+]([O-])c1cccc(Cl)c1`, the “caspase-3 activation” value is -1.38%.

`BrC/C=C/CBr`: the “caspase-3 activation” value is -1.01%.

For the molecule `O=C(O)CCSSCCC(=O)O`, the “caspase-3 activation” value was 1.33%.

`Nc1nc(CC(=O)O)cs1`: the “caspase-3 activation” value was -0.709%.

Regarding `O=Cc1c(Cl)cccc1Cl`, the “caspase-3 activation” value is 0.585%.

As to `Cc1ccc([N+](=O)[O-])c(N)c1`, the “caspase-3 activation” value was -1.34%.

Regarding `Nc1cccc([N+](=O)[O-])c1`, the “caspase-3 activation” value was -0.0948%.

For `CCc1ccccc1O`, the “caspase-3 activation” value is 0.327%.

Turning to `CCCCC(CC)CO` (stereo not given), the “caspase-3 activation” value was -1.07%.

Regarding `O=Cc1ccccc1Cl`, the “caspase-3 activation” value was -0.784%.

Consider `Nc1cccc2c(=O)[nH][nH]c(=O)c12`, for which the “caspase-3 activation” value was -1.49%.

For the molecule `O=C(O)c1cc(Cl)cc(Cl)c1`, the “caspase-3 activation” value is -1.28%.

In the case of `NC(=O)c1ccccc1[N+](=O)[O-]`, the “caspase-3 activation” value is -1.29%.

With `CC1=C(/C=C/C(C)=C/C=C/C(C)=C\C=O)C(C)(C)CCC1`, the “caspase-3 activation” value is 19.5%.

On to `CN(C)c1cccc(O)c1`, for which the “caspase-3 activation” value was -0.227%.

Take `O=[N+]([O-])c1cccc(C(F)(F)F)c1`: the “caspase-3 activation” value is 0.0837%.

As to `O=C(O)c1cccc(Cl)c1Cl`, the “caspase-3 activation” value is 1.7%.

For the molecule `CCCCC(CC)C(=O)O` (stereo not given), the “caspase-3 activation” value was -1.91%.

In the case of `CC(C)(C)OCC1CO1` (stereo not given), the “caspase-3 activation” value is 0.901%.

For the molecule `CCCCC(C=O)CC` (stereo not given), the “caspase-3 activation” value was -0.702%.

On to `CC(CCl)OC(C)CCl` (stereo not given), for which the “caspase-3 activation” value was -0.159%.

As to `Nc1ccc(Cl)cc1[N+](=O)[O-]`, the “caspase-3 activation” value was 0.963%.

Take `C=Cc1ccc(C=C)cc1`: the “caspase-3 activation” value is 0.334%.

`O=C(O[C@@H](C(=O)O)[C@@H](OC(=O)c1ccccc1)C(=O)O)c1ccccc1`: the “caspase-3 activation” value is 0.272%.

With `CC(C)C(C)C`, the “caspase-3 activation” value is 0.0715%.

For the molecule `Cc1cccc(C(=O)O)c1`, the “caspase-3 activation” value is -4.56%.

Take `NS(=O)(=O)O`: the “caspase-3 activation” value is 0.11%.
